# Source: PubChem BioAssay
# “And” between values parts separate entries of the source, which are not always exact repeats. Equal entries are not always repeated. Inconclusive results are not listed. The source made the active and inactive calls. Cut-off read from the data, not from the text of the source, unless noted: active = inhibition above about 80%; inactive = the rest.
# Key:
# [1] = test system: Aerobactin synthetase IucA (Klebsiella pneumoniae); assay: inhibition of K. pneumoniae IucA enzyme – biochemical, Tocris library, absorbance (AID 1345561; call rule not given here;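 note: 100% = enzyme without compound and 0% = no enzyme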); settings: purified IucA enzyme assay, absorbance (OD) read-out; stronger effect = lower value;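 tested at 8 µM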
# [2] = chitosan synthesis blockers in C. neoformans – flow cytometry, Cibacron Brilliant Red staining (AID 1347148; call rule not given here;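 note: compound exposure lasted three days at 37 degrees C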); settings: Cryptococcus neoformans chitosan, stronger effect = lower value; at 99.1 µM unless noted
# [3] = growth inhibition, single agents and combos, LFS_MB_1R, cell-based, cisplatin or BGB combos, synergistic combos for chromothripsis tumors (AID 1671452); settings: LFS_MB_1R medulloblastoma cells, stronger effect = higher value;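 note: cells exposed for 96 hours before readout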
# [4] = growth inhibition, single agents and combos, CRL2098, cell-based, BGB or cisplatin IC20 combos, synergistic combos for chromothripsis tumors (AID 1671454); settings: CRL2098 osteosarcoma cells, drug combinations, stronger effect = higher value;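 note: cells exposed for 96 h before readout; 0% = vehicle DMSO and 100% = killing by high DMSO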
# [5] = growth inhibition, single agents and combos, HD-MB03, cell-based, BGB or cisplatin IC20 combos, synergistic combos for chromothripsis tumors (AID 1671455; in the data active = inhibition above about 83%;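 note: 0% = vehicle DMSO and 100% = high DMSO as cytotoxic control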); settings: HD-MB03 medulloblastoma cells, stronger effect = higher value
# [6] = growth inhibition, single agents and combos, UWB1.289, cell-based, BGB or cisplatin combos, synergistic combos for chromothripsis tumors (AID 1671456); settings: UWB1.289 ovarian carcinoma cells, stronger effect = higher value;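 note: cells exposed to compound for four days; 0% = vehicle DMSO and 100% = killing by high DMSO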
# [7] = growth inhibition, single agents and combos, LFS_MB_2R, cell-based, cisplatin combos, synergistic combos for chromothripsis tumors (AID 1671457); settings: LFS_MB_2R medulloblastoma cells, stronger effect = higher value;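 note: cells exposed to compound for four days before readout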
# [8] = growth inhibition, MDA-MB-436, cell-based, BGB or cisplatin combos, synergistic combos for chromothripsis tumors (AID 1671458; call rule not given here;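 note: cells exposed for 96 hours; 0% = vehicle DMSO and 100% = killing by high DMSO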); settings: MDA-MB-436 breast carcinoma growth inhibition, drug combinations, stronger effect = higher value
# [9] = UWB1.289_BRCA1 ovarian cancer growth, cell-based, BGB or cisplatin combinations (AID 1671459); settings: UWB1.289 BRCA1 ovarian carcinoma, drug combinations, stronger effect = higher value
# [10] = drug combination toxicity in non-malignant astrocytes – cell-based, BGB or cisplatin IC20 combos, cytotoxicity control for chromothriptic childhood tumor combination screen (AID 1671460); settings: Human astrocytes, viability inhibition, drug combinations, at 0.5 µM, stronger effect = higher value;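 note: cells exposed to compounds for 96 hours before viability readout; 0% = vehicle and 100% = killing control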
# [11] = BT084 cell growth, single and combined drugs, ICGC_MB145, cisplatin and BGB IC40 combos (AID 1671461); settings: BT084 medulloblastoma cells, drug combinations, stronger effect = higher value;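 note: cells exposed to drugs for 96 hours; 0% = vehicle DMSO and 100% = high DMSO full killing control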
# [12] = RCMB18 cell growth, single agent and combined, cisplatin and BGB IC40 combos (AID 1671462); settings: RCMB18 medulloblastoma cells, stronger effect = higher value;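 note: cells exposed to compound for four days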
# [13] = CRL1545 cell growth, single agent and combined, cisplatin and BGB IC20 combos (AID 1671464); settings: CRL1545 osteosarcoma cells, stronger effect = higher value;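 note: cells exposed to compound for 96 hours before readout; 0% = vehicle DMSO and 100% = high DMSO killing control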
# [14] = glutamate excitotoxicity neuroprotectants – cell-based, TUNEL DNA degradation staining, MNGlu (AID 1594; call rule not given here); settings: motor neurons, glutamate-induced death, at 1 µM, stronger effect = higher value
# [15] = selective SMN2 exon splicing luciferase activators – cell-based, SMN2/SMN1 luciferase reporters (AID 1598; call rule not given here); settings: SMN2 vs SMN1 luciferase splicing reporter cells, at 10 µM; SMN1 luciferase ratio: measured here: SMN1 luciferase reporter average; SMN2 luciferase ratio: measured here: SMN2 luciferase reporter average, stronger effect = higher value; SMN2/SMN1 luciferase ratio: stronger effect = higher value
# [16] = rescue of PC12 cells from polyQ htt toxicity – LDH release (AID 1610); settings: PC12 mutant huntingtin toxicity, final LDH at 4 uM, stronger effect = lower value
# [17] = antimalarial activity against Dd2 strain (AID 2302;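 active = growth inhibition above 50% at the single 2 µM test dose, taken to imply half-maximal potency below 2 µM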;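 note: 0% = DMSO untreated growth and 100% = chloroquine plus artemisinin killed control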); settings: P. falciparum Dd2 in RBCs, LDH growth readout, 72 h; at 2 µM; stronger effect = higher value
# [18] = human hepatoma cell viability loss – ATP luminescence, cytotoxicity control for P. falciparum antimalarial project, primary screen (AID 2303;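 active = inhibition above 50%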;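 note: 0% = DMSO wells and 100% = digitonin-killed cells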); settings: HepG2 viability, 24-48 h, at 10 µM, stronger effect = higher value
# [19] = molecular target: L-lactate dehydrogenase (Plasmodium falciparum (isolate CDC / Honduras)) (UniProt Q27743); assay: PfLDH activity inhibition – cell lysate, 3D7 strain, counter-screen for P. falciparum growth inhibition project (AID 2304; call rule not given here;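 note: 0% = vehicle and 100% = reference inhibitor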); settings: P. falciparum 3D7 crude extract, LDH APAD/NBT absorbance; at 2 µM; stronger effect = higher value
# [20] = compounds altering HSF1 focus formation in cells – imaging, Selleck Cancer Library (AID 1347162; in the data active = plate-normalised HSF1 focus index below about 0.46); settings: human cells, HSF1 nuclear foci imaging, at 10 µM; SSMD: measured here: HSF1 foci SSMD mean; cell count: measured here: cell number; plate-normalised HSF1 focus index: stronger effect = lower value
# [21] = measured here: combination with BGB IC40, at 0.05 µM
# [22] = measured here: combination with cisplatin, at 0.5 µM
# [23] = measured here: combination with cisplatin, at 5 µM
# [24] = measured here: combination with BGB at IC20, at 0.5 µM
# [25] = measured here: combination with cisplatin at IC20, at 0.5 µM
# [26] = measured here: combo with BGB at IC20, at 0.5 µM
# [27] = measured here: combo with cisplatin at IC20, at 0.5 µM
# [28] = measured here: inhibition with BGB combination, at 0.05 µM
# [29] = measured here: inhibition with cisplatin combination, at 0.05 µM
# [30] = measured here: BGB combination, at 0.5 µM
# [31] = measured here: BGB combination, at 5 µM
# [32] = measured here: cisplatin combination, at 0.5 µM
# [33] = measured here: cisplatin combination, at 5 µM
# [34] = BGB combination, concentration series, at 5 µM
# [35] = cisplatin combination, concentration series, at 5 µM
# [36] = measured here: combo with BGB IC20
# [37] = measured here: combo with cisplatin IC20
# [38] = cisplatin combination, at 0.5 µM
# [39] = measured here: BGB IC40 combination 0.05 uM, at 0.05 µM
# [40] = measured here: BGB IC40 combination, at 0.05 µM
# [41] = measured here: with BGB IC20 combination, at 0.5 µM
# [42] = measured here: with cisplatin IC20 combination, at 0.5 µM
# Sequence of L-lactate dehydrogenase (Plasmodium falciparum (isolate CDC / Honduras)) (Q27743 whole entry, looked up): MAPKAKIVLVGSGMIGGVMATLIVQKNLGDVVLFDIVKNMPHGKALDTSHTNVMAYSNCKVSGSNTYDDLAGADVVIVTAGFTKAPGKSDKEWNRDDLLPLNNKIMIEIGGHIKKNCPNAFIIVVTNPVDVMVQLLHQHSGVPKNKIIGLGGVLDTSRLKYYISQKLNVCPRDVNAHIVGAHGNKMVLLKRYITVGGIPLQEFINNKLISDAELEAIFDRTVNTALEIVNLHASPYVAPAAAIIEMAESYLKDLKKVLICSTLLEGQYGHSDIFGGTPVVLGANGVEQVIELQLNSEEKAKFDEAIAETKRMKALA
smiles,measurement,setting,value
CC1=NS(=O)(=O)c2cc(Cl)ccc2N1,remaining activity,[1],104% (inactive)
same,fold fluorescence,[2],4.83 [at 216.8 µM] (inactive)
COc1ccc(Cl)cc1C(=O)NCCc1ccc(S(=O)(=O)NC(=O)NC2CCCCC2)cc1,remaining activity,[1],104% (inactive)
same,fold fluorescence,[2],3.32 [at 101.2 µM] (inactive)
CS(=O)(=O)OCCCCOS(C)(=O)=O,inhibition,[3]; at 0.5 µM,-13.7% (inactive) and -24.5% (inactive)
same,inhibition,[3]; [21],-7.13% and -11.8%
same,inhibition,[3]; [22],-41.7% and -21.3%
same,inhibition,[3]; [23],-51.5% and 4.47%
same,inhibition,[4]; at 0.5 µM,-52.1% (inactive) and -4.61% (inactive)
same,inhibition,[4]; [24],-29.9% and -15.7%
same,inhibition,[4]; [25],-107% and 11.7%
same,inhibition,[5]; at 0.5 µM,-10.8% (inactive) and -1.12% (inactive)
same,inhibition,[5]; [26],-20.4% and -4.59%
same,inhibition,[5]; [27],-6.85% and 1.19%
same,inhibition,[6]; at 0.5 µM,4.55% (inactive) and 10.4% (inactive)
same,inhibition,[6]; [28],-3.6% and 0.829%
same,inhibition,[6]; [29],24.9% and -0.011%
same,inhibition,[7]; at 0.5 µM,-13.8% (inactive) and 9.5% (inactive)
same,inhibition,[7]; [22],-18.7% and -5.75%
same,inhibition,[7]; [23],-4.43% and 9.74%
same,inhibition,[8]; at 0.5 µM,-11.8% (inactive) and -10.9% (inactive)
same,inhibition,[8]; [30],-20.7% and -8.16%
same,inhibition,[8]; [31],10.5% and 6.58%
same,inhibition,[8]; [32],-15.8% and -27%
same,inhibition,[8]; [33],-17.4% and 2.99%
same,inhibition,[9]; [34],12% and 6.21%
same,inhibition,[9]; at 0.5 µM,5.87% (inactive) and 9.31% (inactive)
same,inhibition,[9]; [35],-4.07% and 9.32%
same,inhibition,[10],7.45% (inactive) and 3.61% (inactive)
same,inhibition,[10]; [36],2.2% and 2.78%
same,inhibition,[10]; [37],9.68% and 12.3%
same,inhibition,[11]; at 0.5 µM,3.5% (inactive) and 8.55% (inactive)
same,inhibition,[11]; [38],-11.9% and 10.4%
same,inhibition,"[11]; cisplatin combination, at 5 µM",13.1% and -35.4%
same,inhibition,[11]; [39],-26.6% and 22.9%
same,inhibition,"[11]; single agent, at 5 µM",10.9% and -3.7%
same,inhibition,[12]; at 0.5 µM,-11.1% (inactive) and -2.44% (inactive)
same,inhibition,"[12]; cisplatin combo, at 5 µM",-65.6% and 7.8%
same,inhibition,[12]; [40],-1.43% and 7.53%
same,inhibition,[12]; [22],-15.9% and -14.5%
same,inhibition,"[12]; single agent, at 5 µM",-7.92% and -9.74%
same,inhibition,[13]; at 0.5 µM,-1.43% (inactive) and -28.8% (inactive)
same,inhibition,[13]; [41],-7.16% and 14.9%
same,inhibition,[13]; [42],-0.178% and -50.7%
same,inhibition,"[13]; single agent, at 0.05 µM",-16.2% and -23.2%
same,inhibition,"[13]; single agent, at 5 µM",-7.55% and 21.7%
CC12CC3CC(C)(C1)CC(N)(C3)C2,remaining activity,[1],87.5% (inactive)
CC(=O)OCC(CCn1cnc2cnc(N)nc21)COC(C)=O,inhibition,[3]; at 0.5 µM,-6.39% (inactive)
same,inhibition,[3]; [21],-41.8%
same,inhibition,[3]; [22],-15.8%
same,inhibition,[3]; [23],-6.32%
same,inhibition,[4]; at 0.5 µM,-1.73% (inactive)
same,inhibition,[4]; [24],-9.88%
same,inhibition,[4]; [25],-30.1%
same,inhibition,[5]; at 0.5 µM,-9.43% (inactive)
same,inhibition,[5]; [26],-6.57%
same,inhibition,[5]; [27],-14.8%
same,inhibition,[6]; at 0.5 µM,5.6% (inactive)
same,inhibition,[6]; [28],-6.88%
same,inhibition,[6]; [29],-9.39%
same,inhibition,[7]; at 0.5 µM,-19.1% (inactive)
same,inhibition,[7]; [22],-22.6%
same,inhibition,[7]; [23],-72.7%
same,inhibition,[8]; at 0.5 µM,-18.3% (inactive)
same,inhibition,[8]; [30],-5.73%
same,inhibition,[8]; [31],-13.3%
same,inhibition,[8]; [32],-45.7%
same,inhibition,[8]; [33],-24.3%
same,inhibition,[9]; [34],-1.67%
same,inhibition,[9]; at 0.5 µM,-3.29% (inactive)
same,inhibition,[9]; [35],11.9%
same,inhibition,[10],8.43% (inactive)
same,inhibition,[10]; [36],10.6%
same,inhibition,[10]; [37],-5.87%
same,inhibition,[11]; at 0.5 µM,-39.8% (inactive)
same,inhibition,[11]; [38],-22.3%
same,inhibition,"[11]; cisplatin combination, at 5 µM",-19.5%
same,inhibition,[11]; [39],-14.8%
same,inhibition,"[11]; single agent, at 5 µM",-21.3%
same,inhibition,[12]; at 0.5 µM,-15.5% (inactive)
same,inhibition,"[12]; cisplatin combo, at 5 µM",-24.5%
same,inhibition,[12]; [40],-9.28%
same,inhibition,[12]; [22],3.82%
same,inhibition,"[12]; single agent, at 5 µM",-35%
same,inhibition,[13]; at 0.5 µM,-2.74% (inactive)
same,inhibition,[13]; [41],4.75%
same,inhibition,[13]; [42],-8.9%
same,inhibition,"[13]; single agent, at 0.05 µM",-17%
same,inhibition,"[13]; single agent, at 5 µM",5.18%
COC1=CC(=O)C[C@@H](C)[C@]12Oc1c(Cl)c(OC)cc(OC)c1C2=O,protection,[14],17% (active)
CO[C@@]1(NC(=O)Cc2cccs2)C(=O)N2C(C(=O)O)=C(COC(N)=O)CS[C@@H]21,SMN1 luciferase ratio,[15],1.2
same,SMN2/SMN1 luciferase ratio,[15],1.24 (active)
same,SMN2 luciferase ratio,[15],1.48
CN(C)CCOC(c1ccc(Cl)cc1)c1ccccn1 (configuration not stated),normalised LDH release,[16],0.839
CCc1nc(N)nc(N)c1-c1ccc(Cl)cc1,growth inhibition,[17],0% (inactive) and -1% (inactive)
same,inhibition,[18],66% (active) and 71% (active)
same,inhibition,[19],-5% (inactive) and 5% (inactive)
CCN(CC)CCNC(=O)c1ccc(N)cc1,fold fluorescence,[2],4.18 [at 212.5 µM] (inactive)
OCCN1CCN(CCCN2c3ccccc3Sc3ccc(Cl)cc32)CC1,normalised LDH release,[16],0.608
CC(N=C(NC#N)Nc1ccncc1)C(C)(C)C (configuration not stated),fold fluorescence,[2],3.41 [at 203.8 µM] (inactive)
CCCCNC(=O)NS(=O)(=O)c1ccc(C)cc1,fold fluorescence,[2],3.24 [at 184.9 µM] (inactive)
O=C(CCCN1CC=C(n2c(=O)[nH]c3ccccc32)CC1)c1ccc(F)cc1,protection,[14],35% (active)
Cc1ccc(S(=O)(=O)NC(=O)NN2CCCCCC2)cc1,fold fluorescence,[2],4.87 [at 160.6 µM] (inactive)
C[C@]12CCC(=O)C=C1CC[C@@H]1[C@@H]2[C@@H](O)C[C@@]2(C)[C@H]1CC[C@]2(O)C(=O)CO,SSMD,[20],2.5
same,cell count,[20],6980
same,plate-normalised HSF1 focus index,[20],1.13 (inactive)
CC[C@H](C)C(=O)O[C@H]1C[C@H](O)C=C2C=C[C@H](C)[C@H](CC[C@@H](O)C[C@@H](O)CC(=O)O)[C@H]21,remaining activity,[1],123% (inactive)
